The values that follow come from PubChem BioAssay (NCI).

“And” between values parts separate entries of the source, which are not always exact repeats. Equal values may be shown once. The panel holds about 79,000 compounds, 15% with a hit somewhere; the sample as a whole holds those more often. A number with no mark means an inactive call. The source made the active and inactive calls. Rule as the data show it: active = growth inhibition above about 70%; inactive = the rest. Where a SMILES comes first, the peptide text is derived from it.

Assay [1] is described as follows: NCI Yeast Anticancer Drug Screen. Data for the rad50 strain (AID 155).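 Also: 0% = growth of vehicle-only cultures of the same strain.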 The following applies: S. cerevisiae rad50 strain growth inhibition, stronger effect = higher value; at 50.0 µM unless noted. In a few lines: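 Relative growth inhibition (compound vs vehicle) was measured in yeast with a defined repair-gene alteration.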
The nature of assay [2]: NCI Yeast Anticancer Drug Screen. Data for the mec2-1 strain (AID 157). The settings on record: S. cerevisiae mec2-1 strain, stronger effect = higher value; at 50.0 µM unless noted. In a few lines: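 Yeast mec2-1 mutant treated with compound. Readout: growth inhibition vs vehicle controls.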
The nature of assay [3]: NCI Yeast Anticancer Drug Screen. Data for the sgs1 mgt1 strain (AID 161).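 Also: 0% = growth of cultures given vehicle only.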 The settings on record: S. cerevisiae sgs1 mgt1 strain, stronger effect = higher value; at 50.0 µM unless noted. In a few lines:
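Mutant yeast exposed to compound; growth scored against vehicle-only wells.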

Assay [4] in a line: NCI Yeast Anticancer Drug Screen. Data for the cln2 rad14 strain (AID 165).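 Also: 0% = growth equal to vehicle treated cultures.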 The settings on record: S. cerevisiae cln2 rad14 strain, stronger effect = higher value; at 50.0 µM unless noted. In a few lines:
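cln2 rad14 yeast strain; compound exposure; growth inhibition read vs vehicle controls.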

Assay [5] can be described thus: NCI Yeast Anticancer Drug Screen. Data for the bub3 strain (AID 167). The following applies: S. cerevisiae bub3 mutant strain, stronger effect = higher value; at 50.0 µM unless noted. In a few lines: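 Screening used yeast with an engineered genetic alteration affecting cell cycle control. Compound-exposed cultures were compared with vehicle cultures, and reduced growth was taken as inhibition.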

The nature of assay [6]: NCI Yeast Anticancer Drug Screen. Data for the mlh1 rad18 strain (AID 175). The settings on record: S. cerevisiae mlh1 rad18 strain growth inhibition, stronger effect = higher value; at 50.0 µM unless noted. In a few lines:
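Yeast w/ defined DNA-repair lesions; compound exposure; growth vs vehicle controls → % inhibition.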

As to `OC1COC(c2ccccc2)OC1` (centres undefined), the growth inhibition in assay [1] is -7.15%; in assay [2], -2.1%; in assay [3] it was 4.15%; in assay [4], -5.85%; in assay [5], -1.75%; in assay [6] it was 24.6%.

`O=C(COc1ccc(Cl)cc1)Nc1cc(Cl)c(Cl)cc1Cl`: the growth inhibition in assay [1] is -1.55%; in assay [2], -7.2%; in assay [3], 3.1%; in assay [4] it was -17.7%; in assay [5] it was 11.2%; in assay [6], 1.3%.

As to `O=C(Oc1ccccc1)C(=O)Oc1ccccc1`, the growth inhibition in assay [1] is -20.6%; in assay [2], -24.9%; in assay [3] it was -8.75%; in assay [4] it was -15.4%; in assay [5], -0.1%; in assay [6], 6.4%.

As to `O=C(O)CCC(=O)CCC(=O)O`, the growth inhibition was 13.7% in assay [1]; -8.85% in assay [2]; 3.6% in assay [3]; 2% in assay [4]; -14.6% in assay [5]; 7.2% in assay [6].

Consider `C=C(C)C(C)OC(=O)Nc1ccccc1` (centres undefined), for which the growth inhibition in assay [1] is 12.7%; in assay [2], -3.05%; in assay [3], -16.1%; in assay [4] it was 7.4%; in assay [5] it was -3.95%; in assay [6], -37.5%.

Take `COc1ccc2c(c1)CCC1=C2CCC2(C)C1=CCS2(=O)=O` (centres undefined): the growth inhibition in assay [1] is 3.85%; in assay [2], -5.6%; in assay [3], -7.9%; in assay [4], 22.6%; in assay [5] it was 8.45%; in assay [6] it was -1.9%.

Turning to `CCOc1ccc(N=Nc2c(-c3ccccc3)nn(C(=O)CC(=O)Nc3ccccc3Cl)c2-c2ccccc2)cc1`, the growth inhibition in assay [1] is 20.6%; in assay [2], -8.2%; in assay [3], 34.6%; in assay [4], 3.5%; in assay [5], 31%; in assay [6], 18.7%.

With `FC(F)(F)c1ccc2nc(NCc3ccccc3)c(-c3ccccc3)nc2c1`, the growth inhibition was 3.85% in assay [1]; 15.6% in assay [2]; 24.6% in assay [3]; -6.25% in assay [4]; 26.9% in assay [5]; 35.8% in assay [6].

For `CCCCCCCCCCCC(=O)NC(=S)Nc1cccc(O)c1`, the growth inhibition in assay [1] was 84.3% (active); in assay [2], 63.8%; in assay [3], 74.4% (active); in assay [4], 90.3% (active); in assay [5], 93% (active); in assay [6] it was 81.4% (active).

Regarding `O=c1[nH]c(=O)c2cc(Cl)ccc2[nH]1`, the growth inhibition is 3.2% in assay [1]; 6.75% in assay [2]; -2.75% in assay [3]; -37% in assay [4]; 4.75% in assay [5]; 0.65% in assay [6].

Regarding `Cc1cc(O)c(C)cc1O`, the growth inhibition was 16.1% in assay [1]; 5.5% in assay [2]; -2.85% in assay [3]; 6.5% in assay [4]; -7.95% in assay [5]; 21.6% in assay [6].

For the compound `O=C(Nc1ccccc1C(F)(F)F)C(c1ccccc1)c1ccccc1`, the growth inhibition in assay [1] was 19.5%; in assay [2], 12.2%; in assay [3], 8.15%; in assay [4] it was 9.55%; in assay [5], 10.8%; in assay [6] it was 3.35%.

Take `CC1=NC(=Cc2cc(Br)cc(Br)c2)C(=O)N1n1c(-c2ccccc2)nc2ccccc2c1=O`: the growth inhibition in assay [1] was -13.2%; in assay [2] it was -15.8%; in assay [3] it was -1.65%; in assay [4], 0.95%; in assay [5], -24.7%; in assay [6], 2.7%.

Take `CC(C)C(C(N)=O)(C(=O)O)C(C)C`: the growth inhibition in assay [1] is -4.25%; in assay [2] it was 4.05%; in assay [3], 4.6%; in assay [4], 5.2%; in assay [5] it was -5.5%; in assay [6], 6.85%.

With `CCOC(=O)CNC(=O)SCc1ccccc1`, the growth inhibition was -12.4% in assay [1]; -6.2% in assay [2]; -5.95% in assay [3]; -8.1% in assay [4]; -11.3% in assay [5]; 1.45% in assay [6].

Consider `CCCNC(=O)NS(=O)(=O)c1ccc(Cl)cc1`, for which the growth inhibition in assay [1] is -4.15% and -5.15%; in assay [2], 0.2% and -0.4%; in assay [3], 4.2% and 1.6%; in assay [4], 15.6% and -26.4%; in assay [5], 11.7% and 23.1%; in assay [6], 38.3% and -7.15%.

In the case of `CCC(C)(C)c1ccc(C(=O)OC)o1`, the growth inhibition in assay [1] was 4.1%; in assay [2], 16.2%; in assay [3], -5.55%; in assay [4], -13.3%; in assay [5], -7.3%; in assay [6] it was -13.8%.

Regarding `COCN(CCc1ccccc1)CCN(C)C`, the growth inhibition is 1.4% in assay [1]; 5.1% in assay [2]; 35% in assay [3]; 7.2% in assay [4]; 2.05% in assay [5]; 16.5% in assay [6].

For the compound `Cc1ccc(NC(=O)c2cccc(OP(=O)(O)Nc3ccc(C)cc3)c2)cc1`, the growth inhibition was -13.7% in assay [1]; 2.7% in assay [2]; 2.8% in assay [3]; 17% in assay [4]; -0.95% in assay [5]; -17% in assay [6].

With `CCCCN(CCCC)C(=N)c1ccccc1C`, the growth inhibition was 4.8% in assay [1]; -13.9% in assay [2]; 10.9% in assay [3]; -23.6% in assay [4]; 1.55% in assay [5]; -3.35% in assay [6].

Take `COc1cc(/C=N/NC(=O)c2ccccc2NC(=O)c2ccccc2)ccc1O`: the growth inhibition in assay [1] was 2.05%; in assay [2] it was -13%; in assay [3] it was 20.1%; in assay [4], -32.5%; in assay [5] it was 37.7%; in assay [6], 30.9%.

For the compound `Cc1cccc(NC(=O)C(=O)C(C(=O)c2ccc3ccccc3c2)C2OC(=O)c3ccccc32)c1C` (centres undefined), the growth inhibition is -3.95% in assay [1]; 4.75% in assay [2]; 13.5% in assay [3]; -59.5% in assay [4]; 5.75% in assay [5]; -6.75% in assay [6].

For `CC(=O)Nc1cc(S(=O)(=O)O)cc2cc(S(=O)(=O)O)cc(O)c12`, the growth inhibition in assay [1] is -20.9%; in assay [2], -13.3%; in assay [3], -0.05%; in assay [4] it was 21.8%; in assay [5] it was 15.6%; in assay [6], -8.2%.

For `Nc1ccc(C(=O)N/N=C/c2ccccc2O)cc1`, the growth inhibition in assay [1] is 16.9%; in assay [2], 12.7%; in assay [3], 4.15%; in assay [4], 7.55%; in assay [5], 0%; in assay [6] it was 19.2%.

Consider `Cc1cc(C)c2c(c1)CC(C)(C)CC2=O`, for which the growth inhibition is 4% in assay [1]; -7.95% in assay [2]; -1.1% in assay [3]; 2.5% in assay [4]; -4.55% in assay [5]; -2.6% in assay [6].

Turning to `c1cnc2c(c1)Oc1nc3ccccc3nc1S2`, the growth inhibition is 2.25% in assay [1]; 6% in assay [2]; 3.9% in assay [3]; 35.9% in assay [4]; 8.9% in assay [5]; 23.1% in assay [6].

On to `COc1ccc(OCc2ccc(OC)c(OC)c2)cc1`, for which the growth inhibition in assay [1] was 7.2%; in assay [2], -3.7%; in assay [3], -11.2%; in assay [4], -10.7%; in assay [5], -8.15%; in assay [6] it was -7.35%.

For the compound `NC(=O)C1CCCN1C(=O)C(N)Cc1ccccc1` (stereo not drawn) (H-Phe-Pro-NH2; configuration not given here), the growth inhibition in assay [1] was -26.9%; in assay [2] it was -44.1%; in assay [3], -21.1%; in assay [4], 5.7%; in assay [5], 4.7%; in assay [6] it was -9.05%.

Consider `Cc1ncc(C(N)=S)c(N)n1`, for which the growth inhibition in assay [1] was 9.95%; in assay [2], -0.05%; in assay [3], -0.15%; in assay [4] it was -47.4%; in assay [5], -8.55%; in assay [6], 14.3%.

On to `O=C(CO[N+](=O)[O-])OC/C=C/c1ccccc1`, for which the growth inhibition is -4.25% in assay [1]; 5.35% in assay [2]; -2% in assay [3]; -0.65% in assay [4]; 2.55% in assay [5]; 8.6% in assay [6].

Take `Nc1cccc(OCCCCCOc2cccc(N)c2)c1`: the growth inhibition is -35.1% in assay [1]; -40.3% in assay [2]; -5.75% in assay [3]; 6.6% in assay [4]; -34.5% in assay [5]; -20.4% in assay [6].

Turning to `O=C(CCS(=O)(=O)CCC(=O)c1ccccc1)c1ccccc1`, the growth inhibition in assay [1] is -12.3%; in assay [2] it was 11.8%; in assay [3], 2.25%; in assay [4], -6.35%; in assay [5] it was -4.4%; in assay [6], 3.1%.

On to `N#Cc1ccc(-c2ccc(C#N)cc2)cc1`, for which the growth inhibition was -19.4% in assay [1]; -23.3% in assay [2]; -14.1% in assay [3]; 9.05% in assay [4]; -20.1% in assay [5]; 7.05% in assay [6].

Regarding `CCSc1nnc(SCC)c2c1ncn2CC`, the growth inhibition is 19.9% in assay [1]; 5.8% in assay [2]; 26.4% in assay [3]; -39.8% in assay [4]; 7.5% in assay [5]; 9.05% in assay [6].

With `Nc1nc(=S)[nH]c(=S)[nH]1`, the growth inhibition in assay [1] was 22.9%; in assay [2] it was 19.4%; in assay [3] it was 10.9%; in assay [4] it was 2.7%; in assay [5], 17.2%; in assay [6] it was -4.45%.

With `COC(=O)N/N=C(/CCCC(=O)Nc1cccc([N+](=O)[O-])c1)C(C#N)c1ccc(CC#N)cc1` (centres undefined), the growth inhibition was -3.55% in assay [1]; -0.1% in assay [2]; -13.6% in assay [3]; 1.8% in assay [4]; 6.65% in assay [5]; -3.3% in assay [6].

Take `CC1CC(NC(=S)N(C)C)CC(C)(C)C1` (centres undefined): the growth inhibition in assay [1] was 6.9%; in assay [2], 3.65%; in assay [3], 18.8%; in assay [4] it was -10.8%; in assay [5] it was 47.9%; in assay [6], 3.55%.

For the compound `O=C1C(O)C(O)C(O)C(O)C1O` (centres undefined), the growth inhibition in assay [1] was 22.7% and -14.6%; in assay [2] it was 20.5% and -17.2%; in assay [3], 3.9% and -36.9%; in assay [4] it was 15.9% and -12.3%; in assay [5], 20.8% and -8.35%; in assay [6], 19.7% and -3.55%.

With `CCOc1ccccc1/C=C1\N=C(c2ccc([N+](=O)[O-])cc2)OC1=O`, the growth inhibition in assay [1] was 22.5%; in assay [2], 21.2%; in assay [3], 38.7%; in assay [4], 25.5%; in assay [5], 30.1%; in assay [6], 31%.
